In PubChem BioAssay (NCATS):
Results filed as inconclusive are left out. Activity calls are given as the source filed them. Unless noted, calls follow the shape of the dose curve; as a rule, active = well fitted cell-killing curve with a large enough effect; inconclusive = small, poorly fitted or top-dose-only effect; inactive = flat fitted curve, though single readings scatter.

Columns and labels:
[1] = Cell Viability - LYMP2-012 (AID 982);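 also: cellular ATP by luciferase luminescence where a drop means cytotoxicity; potency is read from the fitted curve at half-maximal effect; cells exposed to compound for one day before reading; nearly all actives have a fitted effect of over 55% in size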
[2] = Cell Viability - LYMP2-014 (AID 983); also: potency is read from the fitted curve at half-maximal effect; nearly all actives have a fitted effect of over 50% in size
Outline: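 Decrease in intracellular ATP after 24 hr treatment at 37 C, measured by luciferase luminescence, indicated cytotoxicity. Concentration-response data were fitted with the standard Hill equation to give AC50.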

[3] = Cell Viability - LYMP2-016 (AID 984);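 also: potency is read from the fitted curve at half-maximal effect; cells exposed to compound for 24 hours at 37 °C; nearly all actives have a fitted effect of over 55% in size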
Outline: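 Cytotoxicity was scored by luminescent ATP content (CellTiter-Glo) after 24 h compound exposure at 37 C of a human lymphoblastoid line at 2500 cells/well. Concentration-response data were fitted to the Hill equation for AC50.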

[4] = Cell Viability - LYMP2-018 (AID 985);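 also: potency is read from the fitted curve at half-maximal effect; compound exposure lasted 24 hr at 37 °C; nearly all actives have a fitted effect of over 50% in size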
Outline: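 Acute cytotoxicity is scored as a concentration-dependent drop in intracellular ATP after 24 hr exposure of the lymphoblastoid line in complete culture medium, measured by luciferase luminescence. Potency is expressed as AC50 from Hill modelling.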

[5] = Cell Viability - LYMP2-020 (AID 986); also: potency is read from the fitted curve at half-maximal effect; nearly all actives have a fitted effect of over 55% in size
Outline: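 Acute cytotoxicity in a human lymphoblastoid line is scored as a concentration-dependent fall in cellular ATP after 24 hr at 37 C in complete medium. The positive control is tetraoctylammonium bromide, and potency is given as Hill-fit AC50.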

[6] = Cell Viability - LYMP2-022 (AID 987);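 also: potency is read from the fitted curve at half-maximal effect; cells exposed to compound for 24 hr; nearly all actives have a fitted effect of over 55% in size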
Outline: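 Acute toxicity in a human lymphoblastoid line is scored as decreased intracellular ATP after 24 hr compound treatment at 37 C. ATP is measured by CellTiter-Glo luminescence; curves are fitted with the Hill equation to give AC50.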

[7] = Cell Viability - LYMP2-024 (AID 988);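 also: potency is read from the fitted curve at half-maximal effect; cells exposed to compound for 24 hr at 37 °C; nearly all actives have a fitted effect of over 60% in size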
Outline: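 Acute toxicity is measured as concentration-dependent loss of intracellular ATP in a human lymphoblastoid line treated 24 hours at 37 C. Luciferase luminescence quantifies ATP; AC50 values come from standard Hill-equation modelling.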

[8] = Cell Viability - LYMP2-026 (AID 989); also: potency is read from the fitted curve at half-maximal effect; nearly all actives have a fitted effect of over 50% in size
Outline: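 Concentration-dependent loss of intracellular ATP in human lymphoblastoid cells after 24 hr at 37 C, quantified by luciferase luminescence. AC50 derived from standard Hill equation.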

[9] = Cell Viability - LYMP1-002 - Assay at 24 hr (AID 993); also: % is scaled to controls: 0 for no effect and ±100 for the full control effect
Outline: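 qHTS, LYMP1-002 lymphoblastoid, 24 h cpd, 37 C, CellTiter-Glo ATP luminescence; AC50 via Hill eq.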

[10] = Cell Viability - LYMP1-002 - Assay at 40 hr (AID 994);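 also: 0% = DMSO only and full inhibition = 92 µM tetraoctylammonium bromide; nearly all actives have a fitted effect of over 60% in size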
Outline: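 Viability in the human lymphoblastoid line was measured as intracellular ATP via CellTiter-Glo after 40 hr compound exposure. Tetraoctylammonium bromide served as positive control.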

[11] = biological target: Estrogen receptor (Homo sapiens) (UniProt P03372); experiment: qHTS assay for small molecule antagonists of estrogen receptor alpha signaling (AID 588513; active = well fitted curve in the direction sought with a large enough effect in the signal ratio, with a control signal flat, not every such curve was filed as active; the % refers to the signal ratio; also: % is scaled to controls: 0 for no effect and ±100 for the full control effect)
Outline: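 Antagonist mode: inhibition of 0.5 nM 17-beta-estradiol-driven beta-lactamase reporter in HEK 293 ER-alpha-UAS-bla cells, 18 h at 37C, CCF4 readout after 2 h at RT. Normalised to estradiol and DMSO; titration fitted to Hill.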

[12] = biological target: Estrogen receptor (Homo sapiens) (UniProt P03372); experiment: qHTS assay for small molecule agonists of estrogen receptor alpha signaling (AID 588514; calls by dose curve;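 also: 0% = vehicle only and 100% = reference agonist; nearly all actives have a fitted effect of over 70% in size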)
Outline: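 Reporter-gene assay. […] controls beta-lactamase in HEK 293 GripTite cells; after 18 hrs with compound, CCF4 substrate is added for 2 hrs and fluorescence is read.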

[13] = biological target: Bile acid receptor (Homo sapiens) (UniProt Q96RI1); experiment: qHTS assay for small molecule antagonists of farnesoid X receptor signaling (AID 588526; calls by dose curve; also: % is scaled to controls: 0 for no effect and ±100 for the full control effect)
Outline: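 Beta-lactamase reporter antagonist mode: HEK293T FXR-UAS-bla cells, titrated compound, CDCA stimulation, 16 h 37 C, CCF4 dye 2 h RT. Data normalized to CDCA 50 uM and DMSO; Hill-fit IC50.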

[14] = biological target: Bile acid receptor (Homo sapiens) (UniProt Q96RI1); experiment: qHTS assay for small molecule agonists of farnesoid X receptor signaling (AID 588527; calls by dose curve;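 also: series mostly up to about 77 µM; 0% = vehicle basal and 100% = reference agonist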); details: HEK293T FXR-UAS-bla, beta-lactamase ratio, 16 h; activation: stronger effect = higher value
Outline: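 Quantitative HTS used FXR-UAS-bla HEK293T cells with 16 h compound incubation at 37 C. EC50 values came from concentration-response curves normalized to chenodeoxycholic acid.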

[15] = biological target: Glucocorticoid receptor (Homo sapiens) (UniProt P04150); experiment: qHTS assay for small molecule agonists of glucocorticoid receptor signaling (AID 588532; active = well fitted curve in the direction sought with a large enough effect in the signal ratio, with a control signal flat; the % refers to the signal ratio;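 also: 100% = dexamethasone at 0.1 µM and 0% = DMSO only wells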); details: HeLa MMTV-bla, beta-lactamase ratio, agonist, 18 h; activation: stronger effect = higher value, percent of dexamethasone control, DMSO zero
Outline: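 Using MMTV-bla HeLa cells in medium with 1% stripped FBS and 25 mM HEPES, compounds were titrated and incubated overnight-length (18 h). Beta-lactamase cleavage of CCF4 was quantified by dual-emission fluorescence.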

[16] = biological target: Glucocorticoid receptor (Homo sapiens) (UniProt P04150); experiment: qHTS assay for small molecule antagonists of glucocorticoid receptor signaling (AID 588533; active = well fitted inhibition curve with a large enough effect in the signal ratio, with a control signal flat, not every such curve was filed as active; the % refers to the signal ratio;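 also: cells stimulated with 2 nM dexamethasone as agonist; % is scaled to controls: 0 for no effect and ±100 for the full control effect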)
Outline: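 Antagonist-mode qHTS: compound titrations added to GRE-bla HeLa cells, then dexamethasone 2 nM final; 18 h, 37 C. CCF4 FRET fluorescence normalized to dexamethasone and DMSO; IC50 from Hill fit.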

[17] = biological target: Peroxisome proliferator-activated receptor delta (Homo sapiens) (UniProt Q03181); experiment: qHTS assay for small molecule agonists of peroxisome proliferator-activated receptor delta signaling (AID 588534; calls by dose curve;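 also: 0% = DMSO basal wells and 100% = positive control agonist at 10 µM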)
Outline: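 Reporter cells were plated and held 5 hrs at 37 C before compounds were added. After 18 hrs at 37 C, CCF4 dye was loaded for 2 hrs at RT and fluorescence measured.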

[18] = qHTS assay for small molecule antagonists of peroxisome proliferator-activated receptor delta signaling (AID 588535; active = well fitted inhibition curve with a large enough effect in the signal ratio, with a control signal flat, not every such curve was filed as active; the % refers to the signal ratio;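 as to max response: cells co-treated with a PPAR-delta agonist as stimulator during compound exposure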); details: HEK293T PPARd-UAS-bla, beta-lactamase FRET ratio, 18 h; 460 nm channel
Outline: (§1)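 Cell-based beta-lactamase assay in antagonist mode: 4000 HEK293T PPAR-delta-UAS-bla cells per well, 5 hr preincubation then 18 hr compound incubation at 37 C. IC50 obtained by Hill equation fitting.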

[19] = biological target: Peroxisome proliferator-activated receptor delta (Homo sapiens) (UniProt Q03181); experiment: as above
Outline: as §1

[20] = biological target: Peroxisome proliferator-activated receptor gamma (Homo sapiens) (UniProt P37231); experiment: qHTS assay for small molecule agonists of peroxisome proliferator-activated receptor gamma signaling (AID 588536; active = well fitted curve in the direction sought with a large enough effect in the signal ratio, with a control signal flat, not every such curve was filed as active; the % refers to the signal ratio;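 also: 0% = DMSO basal wells and 100% = rosiglitazone at 2 µM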)
Outline: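 HEK293 UAS-bla reporter line, 1% charcoal/dextran FBS; titration, 16 h, 37 C; CCF4 loading 2 h RT; fluorescence 460/530 nm. Normalized to rosiglitazone 2 uM = 100%, DMSO = 0%.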

[21] = biological target: Vitamin D3 receptor (Homo sapiens) (UniProt P11473); experiment: qHTS assay for small molecule antagonists of vitamin D receptor signaling (AID 588541; calls by dose curve)
Outline: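 Antagonist-mode beta-lactamase reporter assay: HEK293T VDR-UAS-bla cells were exposed to titrated compound alongside 1-alpha,25-dihydroxyvitamin D3 at 3 nM final for 16 h. Values were normalized to the 50 nM agonist control and DMSO basal, with IC50 and efficacy from Hill equation fits.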

Chain of Peroxisome proliferator-activated receptor delta (Homo sapiens) (Q03181 whole entry, looked up): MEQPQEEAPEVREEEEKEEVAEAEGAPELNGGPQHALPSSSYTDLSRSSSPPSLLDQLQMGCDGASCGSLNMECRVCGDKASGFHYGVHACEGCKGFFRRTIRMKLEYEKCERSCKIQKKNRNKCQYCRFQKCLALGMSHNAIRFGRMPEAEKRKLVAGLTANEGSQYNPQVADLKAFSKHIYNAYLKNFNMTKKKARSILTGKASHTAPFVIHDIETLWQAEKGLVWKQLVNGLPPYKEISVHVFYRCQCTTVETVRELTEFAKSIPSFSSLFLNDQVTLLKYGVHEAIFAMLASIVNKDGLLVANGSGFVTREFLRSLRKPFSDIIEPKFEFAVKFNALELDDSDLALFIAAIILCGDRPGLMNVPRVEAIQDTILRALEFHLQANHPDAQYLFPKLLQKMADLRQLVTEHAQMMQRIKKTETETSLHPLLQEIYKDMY
Chain of Bile acid receptor (Homo sapiens) (Q96RI1 whole entry, looked up): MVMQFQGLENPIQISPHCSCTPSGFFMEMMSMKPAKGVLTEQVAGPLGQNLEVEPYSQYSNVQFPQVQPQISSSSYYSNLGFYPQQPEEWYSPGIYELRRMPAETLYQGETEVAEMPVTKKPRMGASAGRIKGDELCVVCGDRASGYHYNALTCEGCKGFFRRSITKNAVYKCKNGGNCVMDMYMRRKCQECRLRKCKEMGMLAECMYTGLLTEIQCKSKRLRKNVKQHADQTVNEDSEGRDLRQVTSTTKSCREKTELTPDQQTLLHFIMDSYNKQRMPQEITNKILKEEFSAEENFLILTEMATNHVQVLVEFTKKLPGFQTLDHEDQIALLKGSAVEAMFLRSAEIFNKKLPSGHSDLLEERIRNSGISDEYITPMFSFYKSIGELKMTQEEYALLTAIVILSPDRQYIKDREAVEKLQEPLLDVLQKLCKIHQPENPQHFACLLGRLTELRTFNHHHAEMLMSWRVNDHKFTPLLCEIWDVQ
Chain of Estrogen receptor (Homo sapiens) (P03372 whole entry, looked up): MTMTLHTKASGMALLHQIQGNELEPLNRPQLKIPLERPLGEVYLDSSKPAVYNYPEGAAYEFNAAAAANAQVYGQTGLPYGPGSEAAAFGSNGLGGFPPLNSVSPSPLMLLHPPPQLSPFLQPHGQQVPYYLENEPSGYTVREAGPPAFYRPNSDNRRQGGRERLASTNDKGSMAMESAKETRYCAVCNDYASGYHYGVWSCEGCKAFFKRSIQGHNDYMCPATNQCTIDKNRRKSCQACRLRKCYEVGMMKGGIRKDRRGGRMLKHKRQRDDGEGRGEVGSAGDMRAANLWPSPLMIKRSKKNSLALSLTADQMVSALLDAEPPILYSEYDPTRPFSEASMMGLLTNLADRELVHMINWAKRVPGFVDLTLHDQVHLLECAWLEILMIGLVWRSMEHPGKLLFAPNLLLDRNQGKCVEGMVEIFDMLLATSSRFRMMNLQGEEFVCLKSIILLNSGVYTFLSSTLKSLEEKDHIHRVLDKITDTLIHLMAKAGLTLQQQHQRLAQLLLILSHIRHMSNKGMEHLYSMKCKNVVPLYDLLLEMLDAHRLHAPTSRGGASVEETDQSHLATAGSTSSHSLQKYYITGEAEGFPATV
Chain of Glucocorticoid receptor (Homo sapiens) (P04150 whole entry, looked up): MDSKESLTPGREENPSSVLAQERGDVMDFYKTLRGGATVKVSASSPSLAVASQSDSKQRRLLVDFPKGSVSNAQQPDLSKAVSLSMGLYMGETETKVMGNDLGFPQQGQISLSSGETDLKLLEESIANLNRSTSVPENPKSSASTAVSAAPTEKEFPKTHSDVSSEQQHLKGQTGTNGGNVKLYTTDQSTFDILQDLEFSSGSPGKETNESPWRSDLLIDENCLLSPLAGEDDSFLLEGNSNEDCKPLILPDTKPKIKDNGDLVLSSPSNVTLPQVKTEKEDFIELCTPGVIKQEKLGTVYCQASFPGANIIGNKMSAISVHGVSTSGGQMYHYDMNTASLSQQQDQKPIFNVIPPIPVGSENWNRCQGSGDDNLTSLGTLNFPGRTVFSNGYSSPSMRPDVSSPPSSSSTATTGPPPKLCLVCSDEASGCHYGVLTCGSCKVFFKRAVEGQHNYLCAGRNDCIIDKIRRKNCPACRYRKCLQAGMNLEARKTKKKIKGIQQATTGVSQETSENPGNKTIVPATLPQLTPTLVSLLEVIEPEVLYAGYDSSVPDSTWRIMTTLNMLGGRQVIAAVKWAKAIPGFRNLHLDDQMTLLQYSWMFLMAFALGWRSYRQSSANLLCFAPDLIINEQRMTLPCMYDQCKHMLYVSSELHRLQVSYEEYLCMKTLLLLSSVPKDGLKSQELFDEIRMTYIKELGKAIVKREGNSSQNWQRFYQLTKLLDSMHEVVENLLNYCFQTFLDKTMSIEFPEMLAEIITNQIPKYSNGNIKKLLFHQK
Chain of Vitamin D3 receptor (Homo sapiens) (P11473 whole entry, looked up): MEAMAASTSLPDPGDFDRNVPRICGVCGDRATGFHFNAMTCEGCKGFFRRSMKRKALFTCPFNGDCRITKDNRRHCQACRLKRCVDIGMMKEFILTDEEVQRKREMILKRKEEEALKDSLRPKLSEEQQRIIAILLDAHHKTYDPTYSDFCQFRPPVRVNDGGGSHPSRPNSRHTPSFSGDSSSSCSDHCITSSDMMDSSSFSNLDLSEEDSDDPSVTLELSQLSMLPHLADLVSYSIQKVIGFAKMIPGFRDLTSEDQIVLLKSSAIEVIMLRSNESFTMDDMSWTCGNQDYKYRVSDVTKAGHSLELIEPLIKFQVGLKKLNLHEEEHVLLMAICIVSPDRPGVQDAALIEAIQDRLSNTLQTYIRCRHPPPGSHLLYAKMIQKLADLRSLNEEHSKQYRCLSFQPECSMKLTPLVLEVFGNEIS
Chain of Peroxisome proliferator-activated receptor gamma (Homo sapiens) (P37231 whole entry, looked up): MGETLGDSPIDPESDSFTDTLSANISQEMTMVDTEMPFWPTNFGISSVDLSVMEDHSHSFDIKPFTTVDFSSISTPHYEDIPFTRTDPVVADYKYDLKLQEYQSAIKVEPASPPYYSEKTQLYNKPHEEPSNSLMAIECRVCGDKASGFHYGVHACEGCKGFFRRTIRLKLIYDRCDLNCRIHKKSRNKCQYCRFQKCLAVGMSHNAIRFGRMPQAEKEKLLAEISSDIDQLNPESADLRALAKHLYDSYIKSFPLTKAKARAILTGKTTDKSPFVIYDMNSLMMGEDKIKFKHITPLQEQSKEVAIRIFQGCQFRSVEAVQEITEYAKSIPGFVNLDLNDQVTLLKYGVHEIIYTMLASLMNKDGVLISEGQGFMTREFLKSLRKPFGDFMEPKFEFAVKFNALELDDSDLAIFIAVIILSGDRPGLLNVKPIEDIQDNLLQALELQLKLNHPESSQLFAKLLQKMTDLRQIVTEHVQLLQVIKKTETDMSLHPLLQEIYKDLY

O=[N+]([O-])c1cc(C(F)(F)F)cc([N+](=O)[O-])c1Cl
active: Potency [1] 31.6 µM | Potency [2] 50.1 µM | Potency [3] 31.6 µM | Potency [4] 31.6 µM | Potency [5] 31.6 µM | Potency [6] 31.6 µM | Potency [7] 31.6 µM | Potency [8] 31.6 µM
inactive: Potency [9] | Potency [10] | Potency [11] | Potency [12] | Potency [13] | activation [14] -1.74% | activation [15] -2.51% | Potency [16] | outcome [17] | Potency [19] | Potency [20] | Potency [21]
32.3%: max response [18]
